Source: PubChem
LmPK inhibitor = qHTS Assay for Inhibitors of Leishmania Mexicana Pyruvate Kinase (LmPK); Q27686; purified LmPK, Kinase-Glo ATP luminescence, 1 h; Potency, µM (doses to about 57.5 µM), actives largely listed as inhibitors; hit rate 0.37% among 290,000
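Screened at intermediate enzyme activity to detect both inhibitors and activators: LmPK at 0.1 nM, with a 0.5 nM enzyme column as activation reference. PEP 0.5 mM, ADP 0.1 mM; ATP detected by luminescence after 1 h.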
Shiga inhibitor = A qHTS for Small Molecule Inhibitors of Shiga Toxin. Vero cells, Shiga toxin protein synthesis inhibition reporter. inhibition, % at 38.7 µM. hit rate 9.2% among 290,000. AID 2315, 2010; in the data active means inhibition mostly above about 28%, no sharp cut-off; inactive means mostly below about 43%
FBPA Giardia inh = qHTS Assay for Inhibitors of Fructose-1,6-bisphosphate Aldolase from Giardia Lamblia. A8B2U2. hit rate 0.71% among 290,000. purified Giardia FBPA. Potency, µM (top dose mostly 59.6 µM), actives largely listed as inhibitors; further: nearly all actives have a fitted effect of over 55% in size
Target sequence (A8B2U2 whole entry, looked up): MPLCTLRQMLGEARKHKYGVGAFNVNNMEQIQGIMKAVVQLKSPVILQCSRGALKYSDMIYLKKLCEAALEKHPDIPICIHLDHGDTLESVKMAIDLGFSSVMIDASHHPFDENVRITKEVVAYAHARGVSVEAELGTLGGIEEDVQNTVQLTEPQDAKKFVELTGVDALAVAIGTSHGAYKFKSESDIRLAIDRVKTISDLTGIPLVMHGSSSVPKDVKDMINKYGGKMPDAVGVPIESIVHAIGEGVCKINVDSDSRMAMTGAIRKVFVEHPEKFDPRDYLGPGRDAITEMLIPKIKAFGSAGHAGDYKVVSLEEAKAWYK
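Giardia FBPA (40 nM reagent) was preincubated 10 min at RT with compound (up to 57.5 uM final), then substrate plus GAPDH/TPI/NAD/arsenate coupling system with diaphorase/resazurin was added; resorufin fluorescence (525/598 nm) was read after 20 min.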
Sm TGR inh = qHTS Assay for the Inhibitors of Schistosoma Mansoni Peroxiredoxins; Schistosoma mansoni thioredoxin glutathione reductase (TGR), Q962Y6; purified TGR, DTNB reduction, TNB absorbance 405 nm; Potency, µM (highest dose often 114 µM), usual class: inhibitors; hit rate 3% among 360,000; AID 485364, 2010; further: nearly all actives have a fitted effect of over 60% in size
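First, TGR (20 nM dispensed) and NADPH were mixed with compound. Second, a 15 min room-temperature incubation followed. Third, further NADPH and then DTNB were added to start the reaction. Finally, TNB absorbance was monitored kinetically.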
Cycloheximide cs = Cycloheximide Counterscreen for Small Molecule Inhibitors of Shiga Toxin; hit rate 12% among 300,000; cell reporter, cycloheximide protein synthesis inhibition counterscreen; max response, %; in the data active means max response mostly above about 13%, no sharp cut-off; inactive means mostly below about 14%; further: read at 38.3 µM for the half of the compounds with a filed dose
Tb PYK inh = qHTS of Trypanosoma Brucei Inhibitors | AID 624173, 2012 | pyruvate kinase (Trypanosoma brucei), Q57TT1 | hit rate 0.12% among 410,000 | TbPYK enzyme, Kinase-Glo Plus ATP luminescence, 45 min | Potency, µM (highest dose often 76.8 µM), actives largely listed as inhibitors; further: nearly all actives have a fitted effect of over 50% in size
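In this concentration-response screen, enzyme-free wells defined baseline while DMSO plates tracked drift. Each reaction combined TbPYK, substrate, compound and 130 uM ADP for 45 min at room temperature. Kinase-Glo Plus luminescence gave the signal.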
Of the large screens only hits and unclear results are named; the others gave an inactive call. The sample as a whole holds a higher share of hits than the screen did. Unless noted, the call rests on the fitted dose curve; in most records, active means well fitted curve in the direction sought with a large enough effect; inconclusive means small, poorly fitted or top-dose-only effect, or another doubt; inactive means no such curve, though single readings can be large; an effect the other way counts as inactive or inconclusive.

CN(C)C(=O)Oc1ccc(OC(=O)N(C)C)cc1	none
NC(=O)c1ccc(SCC(=O)OCC(=O)NCc2cccs2)c([N+](=O)[O-])c1	none (no result: LmPK inhibitor, Shiga inhibitor, FBPA Giardia inh, Cycloheximide cs)
COc1ccc(NC(=O)c2cc3ccccc3o2)cc1OC	Shiga inhibitor 62, Sm TGR inh inconclusive, Cycloheximide cs 45
O=[N+]([O-])c1ccc(N2CCc3ccccc3C2)nc1	Shiga inhibitor 54, Cycloheximide cs 28
CN(C(=O)c1ccco1)c1nnc(C23CC4CC(CC(C4)C2)C3)s1	Shiga inhibitor 83, Cycloheximide cs 57
O=C(NCCc1ccccn1)C(F)(F)C(F)(F)C(F)(F)C(F)(F)C(F)(F)C(F)F	Cycloheximide cs 14
Cc1ccc(OCc2cc(C(=O)N(C)Cc3cc(C4CC4)n[nH]3)no2)cc1C	none
O=C1NC(=O)N(Cc2ccco2)C(=O)/C1=C/c1cccn1CCOc1ccccc1Cl	Shiga inhibitor 69.8, Sm TGR inh inconclusive, Cycloheximide cs 23.4
O=C(COC(=O)C1=COCCO1)Nc1cc(Cl)c(Cl)cc1Cl	none (no result: LmPK inhibitor, Shiga inhibitor, FBPA Giardia inh, Sm TGR inh, Cycloheximide cs)
O=C(Nc1ccc2oc(-c3ccccc3)nc2c1)c1cccs1	Shiga inhibitor 67, Cycloheximide cs 55
COc1cc(C(=O)Oc2ccccc2/C=N/NC(=O)c2ccc(C)c(Cl)c2)cc(OC)c1OC	none
CC(=O)Nc1ccc2c(=O)n(-c3ccccc3)sc2c1	Tb PYK inh 7.08µM (no result: LmPK inhibitor, Shiga inhibitor, FBPA Giardia inh, Sm TGR inh, Cycloheximide cs)
CCOC(=O)c1sc2nc(CC(=O)OC)nc(NCC(=O)OC)c2c1C	none
COc1cccc(C(=O)Nc2cccc(NC(C)=O)c2)c1	FBPA Giardia inh inconclusive
O=C(Nc1ccccc1)c1ccc(NC(=O)C2CC2)cc1	Shiga inhibitor 42, Cycloheximide cs 32
COc1ccc(NC(=S)Nc2cc(-c3ccccc3)[nH]n2)cc1Cl	Cycloheximide cs 20
CC(=O)c1csc(COc2ccccc2)n1	Cycloheximide cs 16.6
Cc1ccc(C(=O)CSc2nnc(-c3ccco3)n2C)cc1	Shiga inhibitor 51.6, Cycloheximide cs 35.2 (no result: Sm TGR inh)
O=[N+]([O-])c1ccc2nc(-c3ccncc3)[nH]c2c1	Cycloheximide cs 32.5
CC(OC(=O)c1cccc(-n2cnnn2)c1)C(=O)Nc1ccc(F)cc1 (configuration not stated)	none (no result: FBPA Giardia inh)
CCOC(=O)c1cnc(Nc2nc3ccccc3o2)nc1CSc1ncccn1	none (no result: LmPK inhibitor, Shiga inhibitor, FBPA Giardia inh, Sm TGR inh, Cycloheximide cs)
C[C@H](NS(=O)(=O)c1ccc(Cl)cc1)C(=O)OCC(=O)Nc1cc(S(=O)(=O)N2CCOCC2)ccc1Cl	none (no result: LmPK inhibitor, Shiga inhibitor, FBPA Giardia inh, Sm TGR inh, Cycloheximide cs)
CCC1(C)Cc2c(sc3nc(SC)[nH]c(=S)c23)CO1 (configuration not stated)	none
CCc1ccc2c(c1)C(=O)c1ccccc1C2=O	Shiga inhibitor 14.0, Cycloheximide cs 42.9
N#C/C(=C(/O)CCl)c1nc(-c2ccccc2)cs1	Shiga inhibitor 52, FBPA Giardia inh inconclusive, Sm TGR inh inconclusive, Cycloheximide cs 21
CCC1(C)CC(C#N)(C#N)C(=O)NC1=O (configuration not stated)	none (no result: LmPK inhibitor, Shiga inhibitor, FBPA Giardia inh, Sm TGR inh, Cycloheximide cs)
COC(=O)[C@@H]1C[C@@]1(C)[C@@H](NC(=O)OCc1ccccc1)c1ccccc1	none (no result: LmPK inhibitor, Shiga inhibitor, Sm TGR inh, Cycloheximide cs, Tb PYK inh)
Cc1cc(O)c2ccccc2c1O	none (no result: LmPK inhibitor, Shiga inhibitor, FBPA Giardia inh, Sm TGR inh, Cycloheximide cs)
COc1ccc(CC(=O)N2CCCC2)c(OC)c1	none
CCc1nc2cccnc2n1-c1ccc(CC(=O)Nc2cccc(C)c2C)cc1	none (no result: LmPK inhibitor, Shiga inhibitor, FBPA Giardia inh, Cycloheximide cs)
CSc1ccc(CN2CCC(C)(Oc3cccc(F)c3)C2)cc1 (configuration not stated)	none (no result: LmPK inhibitor, Shiga inhibitor, FBPA Giardia inh, Sm TGR inh, Cycloheximide cs)
COc1ccc(-c2cc(C(=O)NCC3CCCO3)c3cc(C)ccc3n2)cc1 (configuration not stated)	Cycloheximide cs 18.2 (no result: Sm TGR inh)
